From PubChem BioAssay AID540364 (The Scripps Research Institute Molecular Screening Center, 2011)
Out of some 360,000 compounds screened, about 2,000 (0.56%) were called active. The entries come from a sample that favours actives as a whole. Unmarked numbers belong to inactive results.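 Rule for the calls: active = activation above the average of all compounds screened plus 3 SD, cutoff fixed separately per campaign (cut at about 7.5% in these data); inactive = the rest.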

Assay: GAA850 frataxin promoter reporter upregulation – cell-based, luciferase luminescence, HEK293 lucGAA850, primary screen (AID 540364);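 note: 0% = DMSO wells and 100% = 10 µM SAHA wells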
Conditions: HEK293 lucGAA850 FXN promoter luciferase reporter, 24 h; at 6 µM; active compounds read high; percent of 10 µM SAHA response

| Structure (SMILES) | activation |
| --- | --- |
| c1c2c(cc3sc(N4CCCCC4)nc13)OCCO2 | -6.92% |
| COc1ccc(C(C#N)Nc2ccc(C)cc2)cc1 (stereo not drawn) | -0.7% |
| Cc1nn(CC(=O)Nc2ccc3c(c2)nc(CN2CCCCC2)n3C)c(=O)c2ccccc12 | -1.92% |
| Cc1cccc([C@@H]2[C@@H]3C(=O)N(Cc4ccccc4)C(=O)[C@@H]3[C@]3(Cc4ccc(Cl)cc4)C(=O)N(c4cccc(Cl)c4)C(=O)N23)c1 | 0.5% |
| NC(=O)c1ccsc1NC(=O)COC(=O)COc1ccc(C=O)cc1 | 1.47% |
| C[C@H]([C@@H](O)[C@@H](O)[C@@H](C)C(C)(C)C)[C@H]1CC[C@H]2C3CC[C@H]4C[C@H](OS(=O)(=O)O)[C@@H](OS(=O)(=O)O)C[C@]4(C)[C@H]3CC[C@]12C (stereo partly drawn) | -1.51% |
| COc1cc(S(=O)(=O)N2CCN=C2c2ccccc2)ccc1Cl | 2.5% |
| COc1ccc(CNC(=O)[C@@H]2CC=C[C@@H]3CCN(C4CC4)C(=O)[C@@H]32)cc1 | -0.64% |
| O=C(NC1CCCC1)c1cc(-c2ccccc2)on1 | 8.61% (active) |
| CC1(C(=O)N/N=C/c2cc3c(cc2Br)OCO3)CC1(Br)Br (stereo not drawn) | 8.27% (active) |
| Cc1nc(-c2ccc(F)cc2)c(CC(=O)Nc2cccc(S(=O)(=O)N3CCOCC3)c2)s1 | -0.93% |
| COc1ccc(-c2cc(NC(C)=O)c3ncc(-c4cc(OC)c(OC)c(OC)c4)n3c2)cn1 | -2.13% |
| NC(=S)NN=C1CCCC(C(F)(F)F)C1 (stereo not drawn) | -0.39% |
| COc1ccc(-n2cc(-c3ccccc3)c3c(=S)nc[nH]c32)cc1 | 8.54% (active) |
| CC(=O)N1CCN(c2ccc(NCc3ccc(C(C)C)cc3)cc2)CC1 | -1.92% |
| CC(=O)N1CC2(C)CN(C(C)=O)CC(C)(C1)C2=O | 1.87% |
| COc1cc(OC)cc(C(=O)NCCCn2ccnc2)c1 | 1.13% |
| CC(C)CN(C(=O)CSc1nncn1C)C1CCS(=O)(=O)C1 (stereo not drawn) | 0.57% |
| O=S(=O)(c1ccc(F)cc1)N1CCN(C(=S)NC2CCCC2)CC1 | 3.66% |
| Cc1onc(-c2c(F)cccc2Cl)c1C(=O)OCC(=O)N1C(C)CCCC1C (stereo not drawn) | 0.34% |
| O=S(=O)(c1ccccc1)N1CCc2ccccc21 | 1.28% |
| CCCNC(=O)c1c(Cl)cnn1-c1ccc(C)cc1 | 7.7% (active) |

| Structure (SMILES) | activation |
| --- | --- |
| COc1ccc(CNC(=O)c2c(C)cc(=O)oc2C)cc1OC | -0.25% |
| CC(C)CCC(C)NC(=O)c1ccc2nccnc2c1 (stereo not drawn) | 9.19% (active) |
| Cc1nc(SCc2ccc(F)cc2)c([N+](=O)[O-])[nH]1 | 0.83% |
| Cn1cc(S(=O)(=O)NC(c2ccccc2)c2ccccc2)c(=O)n(C)c1=O | -1.45% |
| Fc1ccc2nc(N3CCCCC3)sc2c1 | 8.32% (active) |
| Cc1ccccc1N1CC(c2nc3ccccc3[nH]2)CC1=O (stereo not drawn) | -3.78% |
| CC12CCC(=O)C=C1CCC1C2C(O)CC2(C)C1CCC2(O)C(O)CO (stereo not drawn) | 0.74% |
| COC(=O)CCSc1cc([N+](=O)[O-])cc2c1c(C1OCCS1)nn2-c1ccccc1 (stereo not drawn) | 4.76% |
| COc1cc2c(cc1CNC[C@H]1O[C@@H](n3cnc(C(N)=O)n3)[C@H](O)[C@@H]1O)OCO2 | -0.43% |
| CCCCc1ccc(S(=O)(=O)NC(=O)C2(C)CCN2C(=O)c2c(C)noc2C)cc1 (stereo not drawn) | 1.5% |
| O=C(NCC1(N2CCCCC2)CCCCC1)c1ccc(NS(=O)(=O)c2ccc(F)cc2)cc1 | 2.54% |
| CCOCCCNC(=O)C(NC(=O)CNC(=O)c1ccccc1)c1ccc(C)cc1 (stereo not drawn) | 1.83% |
| CCc1ccc(N(C(=O)c2csnn2)C(C(=O)NC2CCCCC2)c2ccncc2)cc1 (stereo not drawn) | 8.57% (active) |
| O=C1[C@H]2[C@@H](c3ccc(Cl)cc3)N3C(=O)N(c4cccc(F)c4)C(=O)[C@@]3(Cc3ccccc3)[C@H]2C(=O)N1C1CCCCC1 | 8.92% (active) |
| CN(CC(=O)NCc1cccnc1)S(=O)(=O)c1cc(Cl)ccc1Cl | -2.15% |
| Cc1ccc(Sc2cc(C(=O)c3ccccc3C(=O)O)ccc2[N+](=O)[O-])cc1 | 0.3% |
| O=C(O)c1ccccc1-c1cccc2nncn12 | 0.6% |
| CCN(CC)CCNS(=O)(=O)c1ccc(/C=C/C(=O)O)cc1 | 3.64% |
| CN(C)CCNC(=O)c1ccc(Cl)c2cc3ccccc3nc12 | 22.7% (active) |
| O=C(NCCCn1ccnc1)c1cc(-c2ccccc2)on1 | 20.8% (active) |
| C[C@@]12C(=O)N(c3cccc(Br)c3)C(=O)N1[C@H](c1ccc(Cl)cc1)[C@@H]1C(=O)N(C3CCCCC3)C(=O)[C@@H]12 | 7.88% (active) |
| CCCNC(=O)C1(C)CCCN(Cc2c(C)nn(-c3ccccc3)c2C)C1 (stereo not drawn) | 0.72% |

| Structure (SMILES) | activation |
| --- | --- |
| CCOc1ccc(NC(=O)CN(C)C(=O)COc2cccc(CC)c2)cc1OCC | 0.68% |
| Cc1cccc(-n2c(Cc3cc(=O)[nH]c(=O)[nH]3)nnc2SCC(=O)Nc2cccc(C(F)(F)F)c2)c1 | 0.62% |
| CCOc1cc2[nH]c(=O)n(CCC(=O)NCc3ccc(OC)cc3)c(=O)c2cc1OCC | 0.9% |
| O=S(=O)(Nc1ccc2nc(-c3ccco3)[nH]c2c1)c1ccccc1 | 2.98% |
| CCSC1(SCC)N=C(N)C2(C#N)C(c3ccccc3)NC(C)=CC12C#N (stereo not drawn) | -1.4% |
| Cc1cc(-c2n[nH]c(=S)n2/N=C/C(Br)=C/c2ccccc2)n[nH]1 | -0.09% |
| CSc1nsc(SCC(=O)Nc2cc(C(=O)O)ccc2C)n1 | 0.88% |
| O=C(Nc1ccc(Cl)cn1)c1ccccc1-c1ccccc1 | 0.22% |
| CC(C)Oc1ccc(C(CC(=O)N2CCOCC2)C(C)C)cc1 (stereo not drawn) | 2.86% |
| COC(=O)c1ccc(NC(=O)C23CC4CC(C2)CC(n2cnc(Cl)n2)(C4)C3)cc1 | 2.12% |
| COc1ccc(Cl)cc1NC(=O)CN(C)C(=O)c1cc2ccccc2cc1OC | 0.89% |
| CC[C@]1(C(=O)OC)[C@H]2C(=O)N(C)C(=O)[C@H]2[C@H]2CN(C)C(=NCc3ccccc3)N21 | -0.41% |
| CN(C)CCNC(=O)c1cccc(-c2cnc3c(NC=O)cc(-c4cccc(C(F)(F)F)c4)cn23)c1 | -0.71% |
| CCN1C(=O)[C@H]2[C@@H](c3ccc(C)cc3)N3C(=O)N(c4cccc(Br)c4)C(=O)[C@@]3(CC)[C@H]2C1=O | 5.85% |
| CCc1c(-c2ccccc2)nc(N)c(C#N)c1-c1cccs1 | 3.81% |
| COc1ccc(Cl)cc1NC(=O)CN(C)C(=O)CNC(=O)C12CC3CC(CC(C3)C1)C2 | 1.23% |
| CC1CCc2c(sc3nc4n(c(=O)c23)CCS4)C1 (stereo not drawn) | 3.94% |
| CC1(C(=O)NCc2cccc3ccccc23)CCN1Cc1ccc(-c2ccccc2)o1 (stereo not drawn) | 10% (active) |
| C/C(Cc1ccccc1)=N\NC(=O)CNC(=O)c1ccc2c(c1)OCCO2 | -1.21% |
| COc1ccc2[nH]c(=O)c(CN(Cc3nnnn3CCc3ccccc3)CC3CCCO3)cc2c1 (stereo not drawn) | 7.67% (active) |
| Clc1ccc(-c2nnc(-c3ccccc3)nc2N2CCSCC2)cc1 | -1.26% |
| Cc1ccc2cc(/C=N/Nc3ccc(C(=O)O)cc3)c(Cl)nc2c1 | 8.93% (active) |

| Structure (SMILES) | activation |
| --- | --- |
| c1ccc2c(c1)OCC(c1nn3cnnc3s1)O2 (stereo not drawn) | 3.93% |
| Cc1ccc(CNC(=O)Nc2nnc([C@H]3C[C@H](O)[C@@H](CO)O3)s2)cc1 | 0.3% |
| Cn1cc(S(=O)(=O)Nc2ccc(Cl)cc2Cl)c(=O)n(C)c1=O | 1.45% |
| CC(=O)c1cnc(-c2ccccc2)s1 | -1.26% |
| CCCn1c(=NC(C)=O)c(C(=O)OCC)cc2c(=O)n3ccccc3nc21 | 5.78% |
| O=C(NCc1ccco1)/C(=C/c1ccco1)NC(=O)c1ccccc1 | 1.61% |
| CCNC(=O)N(CC)C[C@H]1N[C@@](CC)(C(=O)OC)[C@H]2C(=O)N(Cc3ccccc3)C(=O)[C@@H]12 | 0.95% |
| Cn1c(CCN2CCCCCC2)nc2cc(NC(=O)Nc3ccccc3)ccc21 | 10.5% (active) |
| Cc1ccc(-n2c(C)cc(/C=C(\C#N)C(=O)NCC3CCCO3)c2C)cc1 (stereo not drawn) | 8.72% (active) |
| N#Cc1ccc(CSc2ncccn2)cc1 | 2.06% |
| CCOC(=O)C1=C(O)/C(=C/c2ccc(OCC(=O)Nc3ccc(C)cc3)cc2)N=C1C | -1.6% |
| CC[C@]1(C(=O)OC)[C@H]2C(=O)N(Cc3ccccc3)C(=O)[C@H]2[C@H]2CN=C(SCc3ccc(C#N)cc3)N21 | 13.3% (active) |
| C[C@H](CO)N1C[C@H](C)[C@@H](CN(C)S(=O)(=O)c2ccc(Oc3ccccc3)cc2)OCc2cn(nn2)CCCC1=O | -2.73% |
| COc1ccc(C(C)(O)c2nc(-c3ccc(C)c(C)c3)cs2)cc1 (stereo not drawn) | 0.79% |
| O=C(COc1ccc(Cl)cc1Cl)NCCCNC(=O)c1cnccn1 | 7.84% (active) |
| CC(=O)c1ccc(OC(=O)N2CCOCC2)cc1 | 0.72% |
| C=CCn1c(SCc2ccccc2)nc2c1c(=O)[nH]c(=O)n2C | 4.04% |
| CCN1CCN(c2nc(Nc3cccc(F)c3)nc(N)c2[N+](=O)[O-])CC1 | 3.12% |
| COc1cccc(-n2c(SCC(=O)NC3CCS(=O)(=O)C3)nc3ccccc3c2=O)c1 (stereo not drawn) | -0.8% |
| COc1ccc(OCc2cc(C(=O)NCC3(C)COC3)no2)c(Cl)c1 | 4.24% |
| O=C(Cc1ccc(-n2c(=O)c3sccc3n(Cc3ccc(F)cc3)c2=O)cc1)NCc1ccco1 | -1.57% |
| CCOC(=O)c1cc2c(=O)n3ccccc3nc2n(CC(C)C)c1=NC(=O)c1c(-c2c(F)cccc2Cl)noc1C | 8.16% (active) |
